# According to PubChem BioAssay AID1220 (Sanford-Burnham Center for Chemical Genomics, 2008):
# The campaign covered roughly 190,000 compounds. About 1,300 (0.68%) were called active. The sample holds actives, similar compounds and a random draw of the others, so the mix is not that of the screen. Unmarked numbers belong to inactive results. Cut-off read from the data, not from the text of the source: active = inhibition above about 50%; inactive = the rest.
# Target: Mannose-6-phosphate isomerase (Homo sapiens) (UniProt P34949)
# Test: human PMI inhibitors, high substrate, primary screen, biochemical, fluorescence intensity, high mannose 6-phosphate (AID 1220)
# Conditions: recombinant PMI enzyme, coupled fluorescence intensity; at 20 µM; hits give high values
# Sequence of Mannose-6-phosphate isomerase (Homo sapiens) (P34949 whole entry, looked up): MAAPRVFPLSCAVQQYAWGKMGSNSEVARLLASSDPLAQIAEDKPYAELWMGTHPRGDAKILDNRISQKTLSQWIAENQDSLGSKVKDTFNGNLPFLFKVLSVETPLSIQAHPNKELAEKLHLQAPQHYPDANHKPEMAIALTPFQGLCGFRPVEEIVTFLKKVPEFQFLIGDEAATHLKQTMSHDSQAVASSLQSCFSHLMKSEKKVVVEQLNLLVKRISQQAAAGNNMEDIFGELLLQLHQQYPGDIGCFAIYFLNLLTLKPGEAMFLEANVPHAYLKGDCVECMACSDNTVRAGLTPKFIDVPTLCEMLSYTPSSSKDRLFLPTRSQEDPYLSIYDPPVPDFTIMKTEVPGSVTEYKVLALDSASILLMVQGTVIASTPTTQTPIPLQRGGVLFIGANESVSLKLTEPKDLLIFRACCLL
row,Structure (SMILES),inhibition
1,COc1cc(CN2CCCC(C(=O)c3ccc4c5c(cccc35)CC4)C2)cc(OC)c1O (stereo not drawn),74.7% (active)
2,COc1ccc([N+](=O)[O-])cc1COc1ccc2c(-c3ccccc3)cc(=O)oc2c1,-4.2%
3,CC(/C=N/Nc1nc(C)cc(=O)[nH]1)=C\c1ccccc1,-78.9%
4,CN(C)CCNC(=O)c1c(O)c2c([nH]c1=O)CCCC2,15.6%
5,CN(C)/C=C/C(=O)c1cnc(-c2ccc(Cl)cc2)s1,0.9%
6,S=C(Nc1ccc2nccnc2c1)N1CCCC1,35.6%
7,Cn1c(Cn2c(=O)sc3ccccc32)nnc1SCC(=O)Nc1ccccc1F,0.2%
8,CN(C)C(=O)C1(c2ccccc2)CCN(S(=O)(=O)c2ccccc2)CC1,14.9%
9,Cc1ccc(NC(=O)CCC(=O)N/N=C/c2cccs2)cc1,-0.5%
10,CC(=O)CC(=O)Nc1ccc(C(N)=O)cc1,6.1%
11,Clc1ccc(CSc2ncnc3nc[nH]c23)cc1,3.6%
12,CCOc1cc(N2CCOCC2)c(OCC)cc1NC(=O)c1ccco1,25.1%
13,CC(=O)c1c(C)[nH]c(C(=O)NCCc2ccccc2)c1C,2.6%
14,C[C@]12CC[C@@H]3c4ccc(O)cc4CC[C@H]3[C@@H]1CC[C@@H]2O,-6.7%
15,COC(=O)c1ccc(CSCC(=O)Nc2ccccc2)cc1,6.4%
16,C=CCn1c(N)c(C(=O)NCC2CCCO2)c2nc3ccccc3nc21 (stereo not drawn),57% (active)
17,COc1ccc(CN(Cc2cc3cc(OC)c(OC)cc3[nH]c2=O)C(=O)NC2CCCCC2)cc1,0.5%

row,Structure (SMILES),inhibition
1,Cc1cccc(COCC(CC(C)C)N2CCN(C(=O)c3ccc(C(F)(F)F)cc3)CCC2=O)c1 (stereo not drawn),-9%
2,Cc1cc2ccccc2n1CCNC(=O)C(C)Oc1ccccc1 (stereo not drawn),5.6%
3,CSc1cccc(NC(=O)C2CCN(S(C)(=O)=O)CC2)c1,5.6%
4,CCC(C(=O)OCC(=O)Nc1cc(C)ccc1OC)c1ccccc1 (stereo not drawn),0.3%
5,CN(C)C=Nc1ccc2nn(-c3ccccc3)nc2c1,60.2% (active)
6,COc1ccc(N(CC(=O)NCc2ccco2)S(=O)(=O)c2ccc(C)cc2)cc1,14.7%
7,O=C(N/N=C/c1cc([N+](=O)[O-])ccc1O)c1ccc2c(c1)OCCO2,-16.7%
8,Nc1ccccc1C(=O)N=Nc1[nH]c(N)c2ccccc12,9.9%
9,CCCCC(=O)Nc1cc(OC)c(NC(=O)C2CCCCC2)cc1OC,2.5%
10,O=C(Nc1ccccc1)Nc1cccn(Cc2c(F)cccc2Cl)c1=O,35.6%
11,COc1ccc(CNC(=O)c2ccc(C(C)C)cc2)cc1,12.3%
12,COc1ccc(NC(=S)Nc2cccc(Cl)c2Cl)cc1OC,40.9%
13,Cc1cc(Cl)ccc1NC(=O)Cn1cncn1,62.6% (active)
14,CCOC(=O)Cn1cc(C(=O)c2cccs2)c2ccccc21,5.6%
15,O=C(Nc1ccc(F)cc1)Nc1cc(OCC(F)(F)F)cc(OCC(F)(F)F)c1,8.1%
16,CCOc1ccc(C(C)NC(=S)NC2CCCCC2)cc1OCC (stereo not drawn),6%
